# In PubChem BioAssay:
# For some of these results: Entries with a potency or affinity are not part of this list. Records with an inconclusive call do not appear. The list shows a part of the results. Activity calls are given as the source filed them. Unless noted, no rule for the calls is given here.
# Legend:
# [1] = general cell-killing toxicity readout – plate reader, dry powder samples, cytotoxicity control for PAX8 inhibitor project, dose response (AID 743021)
# [2] = A2780 cell killing – plate reader, dry powder samples, cytotoxicity control, dose response (AID 743046);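 also: 0% = neutral control wells and -100% = cytotoxic reference compound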
# [3] = IGROV1 cell killing – plate reader, dry powder samples, PAX8 inhibitor project, dose response (AID 743043);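 also: more negative means fewer viable cells or more cytotoxicity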
# [4] = OVCAR-3 cell viability loss – plate reader, dry powder samples, PAX8 inhibitor project, dose response (AID 743044); conditions: max activity: at 35 µM, stronger effect = lower value unless noted
# [5] = toxicity toward immortalized ovarian surface epithelium – cell-based, plate reader, dry powder samples, cytotoxicity control for PAX8 inhibitor project, dose response (AID 743045);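 also: 0% = neutral control median and -100% = positive control median; more negative values mean more cell killing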
# [6] = OVCAR8 cell viability loss – plate reader, dry powder samples, PAX8 project, dose response (AID 743197)
# [7] = Ring1 de-repression measured by qPCR – cell-based, mouse ESC, RT-qPCR, cherry-pick, esBAF inhibitor project, confirmation (AID 743176;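 active = Ring1 gene expression raised more than 2-fold over untreated cells in both replicates at either tested dose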;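 also: Ring1 transcript normalised to actin housekeeping signal by TaqMan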); conditions: mouse ESC E14, Ring1 mRNA RT-qPCR fold change, stronger effect = higher value
# [8] = Bmi1 mRNA increase in mouse ESCs – cell-based, RT-qPCR, mouse ESC, single point, cherry-pick, confirmation (AID 743180;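 active = Bmi1 expression fold change above 6 at either tested concentration, seen in replicate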;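 also: higher fold means more Bmi1 de-repression and stronger esBAF inhibition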); conditions: mouse ESC E14, Bmi1 mRNA qPCR fold, stronger effect = higher value
# [9] = viability loss in A549 cells – cell-based, plate reader, single point, cherry-pick, cytotoxicity control (AID 743188); conditions: at 25 µM
# [10] = viability loss in HepG2 cells – cell-based, plate reader, single point, cherry-pick, cytotoxicity control (AID 743189; in the data active = activity change below about -50%); conditions: at 25 µM, stronger effect = lower value
# [11] = viability loss in HEK293 cells – cell-based, plate reader, single point, cherry-pick, cytotoxicity control (AID 743190; in the data active = activity change below about -38%, passing the limit was not always enough); conditions: at 25 µM
# [12] = Fgf4 repression measured by qPCR – cell-based, mouse ESC, RT-qPCR, cherry-pick, esBAF inhibitor project, confirmation (AID 743177;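 active = Fgf4 expression under 0.8 fold of control in both repeat measurements at one or both tested doses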;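 also: Fgf4 transcript normalised to actin in duplex TaqMan qPCR; cells exposed to compound for 24 h before lysis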); conditions: mouse ESC E14, Fgf4 mRNA qPCR fold change, stronger effect = lower value
# [13] = A549 cell cytotoxicity, dose response, cytotoxicity control, plate reader, cherry-pick, antagonist series (AID 743412);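 also: 0% = neutral control wells and -100% = positive control wells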
structure (smiles),measurement,setting,value
O=C(CCCN1C(=O)/C(=C\c2cccc(Br)c2)SC1=S)Nc1ccccn1,outcome,[1],inactive
same,outcome,[2],inactive
COc1ccc(C(=O)c2ccc(Cl)c([N+](=O)[O-])c2)cc1,outcome,[1],inactive
Brc1ccc(-n2cc(-c3ccccc3)c3c(NN4CCOCC4)ncnc32)cc1,outcome,[1],inactive
N#C[C@H]1[C@@H](c2ccc(C3=CCCC3)cc2)[C@@H](CO)N1C(=O)NC1CCCCC1,outcome,[1],inactive
same,outcome,[3],inactive
same,outcome,[4],inactive
same,outcome,[2],inactive
COc1ccccc1C#Cc1ccc([C@H]2[C@@H](CO)N(C(=O)C3CCCC3)[C@H]2C#N)cc1,outcome,[5],inactive
same,outcome,[2],inactive
COc1cc(-c2cnc3c(NC=O)cc(-c4ccccc4)cn23)cc(OC)c1OC,outcome,[1],inactive
N#C[C@H]1N[C@H](CO)[C@@H]1c1ccc(C#Cc2ccccc2F)cc1,outcome,[1],inactive
same,outcome,[5],inactive
same,outcome,[2],inactive
N#C[C@H]1[C@@H](c2ccc(C#Cc3cccc(F)c3)cc2)[C@@H](CO)N1C(=O)C1CCCC1,outcome,[4],inactive
same,outcome,[5],inactive
C[C@@H]1CN([C@@H](C)CO)S(=O)(=O)c2ccc(C#CC3CCCC3)cc2O[C@H]1CN(C)Cc1cccnc1,outcome,[3],inactive
same,outcome,[5],inactive
same,outcome,[6],inactive
COc1ccc(Nc2ccc3ccccc3c2)cc1,fold change,"[7]; Ring1 fold increase, at 7 µM",1.4
same,fold change,[7]; at 33 µM,1.14 (inactive)
same,fold change,"[8]; Bmi1 de-repression, at 7 µM",1.37
same,fold change,[8]; at 33 µM,2.11 (inactive)
same,cell viability change % (negative = cytotoxic),[9],-5.46% (inactive)
same,"activity change, negative = inhibition",[10],10% (inactive)
same,"activity change, negative = inhibition",[11],-0.0365% (inactive)
O=C(c1noc2c1CCCC2)N1CCc2ccccc2C1,fold change,"[7]; Ring1 fold increase, at 7 µM",1.38
same,fold change,[7]; at 33 µM,1.19 (inactive)
same,Fgf4 expression fold change,"[12]; Fgf4 expression, at 7 µM",1.06
same,Fgf4 expression fold change,[12]; at 33 µM,1.15 (inactive)
same,fold change,"[8]; Bmi1 de-repression, at 7 µM",1.08
same,fold change,[8]; at 33 µM,1.13 (inactive)
same,cell viability change % (negative = cytotoxic),[9],-13.7% (inactive)
same,"activity change, negative = inhibition",[10],0.136% (inactive)
same,"activity change, negative = inhibition",[11],-12.4% (inactive)
CN(C)c1ccc(C(=O)Nc2nc3c(s2)CCCC3)cc1,outcome,[13],inactive
O=S(=O)(NC[C@@H]1CC[C@@H]2[C@@H](CN2CC(c2ccccc2)c2ccccc2)O1)c1ccccc1F,outcome,[6],inactive
CCc1c(C)sc(NC(=O)c2cccs2)c1C(N)=O,fold change,"[7]; Ring1 fold increase, at 7 µM",1.31
same,fold change,[7]; at 33 µM,0.944 (inactive)
same,Fgf4 expression fold change,"[12]; Fgf4 expression, at 7 µM",1.09
same,Fgf4 expression fold change,[12]; at 33 µM,1.11 (inactive)
same,fold change,"[8]; Bmi1 de-repression, at 7 µM",1.35
same,fold change,[8]; at 33 µM,1.67 (inactive)
same,cell viability change % (negative = cytotoxic),[9],-14% (inactive)
same,"activity change, negative = inhibition",[10],-29% (inactive)
same,"activity change, negative = inhibition",[11],-22.2% (inactive)
Cc1nc(-c2ccccc2)sc1-c1nnc(C2CC2)o1,fold change,"[7]; Ring1 fold increase, at 7 µM",1.23
same,fold change,[7]; at 33 µM,1.31 (inactive)
same,Fgf4 expression fold change,"[12]; Fgf4 expression, at 7 µM",0.99
same,Fgf4 expression fold change,[12]; at 33 µM,1.05 (inactive)
same,fold change,"[8]; Bmi1 de-repression, at 7 µM",1.21
same,fold change,[8]; at 33 µM,1.79 (inactive)
same,cell viability change % (negative = cytotoxic),[9],1.56% (inactive)
same,"activity change, negative = inhibition",[10],-14.2% (inactive)
same,"activity change, negative = inhibition",[11],-0.816% (inactive)
